Experimental data: article PMC7819943, “Rice protein-binding microarrays: a tool to detect cis-acting elements near promoter regions in rice”
The full ranking holds about 68,000 sequences; the median of “fluorescence intensity (a.u.)” is about 9,100, and the highest 2% start at about 16,000. This is one part of a sample in which the highest values are shown more often than they occur.

Target: OsWRKY34 (Oryza sativa, UniProt Q0JBA9 1-250)
Assay: protein-binding microarray (RPBM); PBS, 2% BSA, 51.3 ng/ul salmon testes DNA, 50 uM zinc acetate, 200 nM TF, 25 C, 1 h; high values mean tight binding
Settings: protein: recombinant; tags: N-terminal polyhistidine and DsRed monomer fusion (pET32a); label: CyDye5-dUTP incorporated in the synthesized complementary strand; 3' TTTTT single-stranded linker to array surface; dsDNA, one strand shown
How it was run: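 For the binding signal, per-feature fluorescence intensity was read in arbitrary units on an Axon 4000B scanner. Before scanning, a 2% BSA-blocked custom Agilent array made double-stranded with Cy5-dUTP was washed after 1 h at 25 °C with 200 nM protein and 50 µM zinc acetate. The proteins were Ni–NTA-purified transcription factors with N-terminal polyhistidine and DsRed fusions, expressed in E. coli BL21-CodonPlus.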

Sequence of OsWRKY34 (Q0JBA9 entry or part of it): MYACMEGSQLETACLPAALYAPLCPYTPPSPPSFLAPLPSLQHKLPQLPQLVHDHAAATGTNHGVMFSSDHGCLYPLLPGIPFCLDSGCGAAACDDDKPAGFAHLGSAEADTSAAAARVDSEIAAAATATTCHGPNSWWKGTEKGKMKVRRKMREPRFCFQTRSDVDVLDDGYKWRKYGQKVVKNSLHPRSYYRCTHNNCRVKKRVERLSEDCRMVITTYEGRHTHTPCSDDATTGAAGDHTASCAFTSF

Sequence	binding signal
CCCTGGCAAATGTTCTTTCTCCTCTATTTTCCATCTCCAACGGAGTCACCTAGTGCAG	9120 fluorescence intensity (a.u.)
CACTCCTGCTGCCGTCCAGTTGCAATTGCGTTTTCTCCTTCGGAGTCACCTAGTGCAG	16700 fluorescence intensity (a.u.)
AACGGTACCATCACCATCATTTATCATGGGCACAACTTGCCGGAGTCACCTAGTGCAG	8810 fluorescence intensity (a.u.)
GCTCGCCCGTCTTTCGCTCTGCCCGCAGCCCGCCGCCGCTCGGAGTCACCTAGTGCAG	14000 fluorescence intensity (a.u.)
ACCCGCCCCTGCTGCTCACCGCTCCAGCCTCCGCTCATCCCGGAGTCACCTAGTGCAG	8790 fluorescence intensity (a.u.)
TTCTCCGCGCTGCAGTCCTCGCCACAACTCGTCGGCCGAACGGAGTCACCTAGTGCAG	11600 fluorescence intensity (a.u.)
GGCAGATGTGGACGGAGGGAGGGAGGGAGGGAGAGGGGCACGGAGTCACCTAGTGCAG	17100 fluorescence intensity (a.u.)
TATCTTATCAGGTCTCGTCTTCTTTAATCCAACCCTTGTTCGGAGTCACCTAGTGCAG	8680 fluorescence intensity (a.u.)
CTTGGCTGTTCTTGGGTGGGTGAGGTGGGGCGGTCGGATCCGGAGTCACCTAGTGCAG	17100 fluorescence intensity (a.u.)
TCCGTTCCATCGTAATCCTTCTCCGATCCGAATTTGCTTCCGGAGTCACCTAGTGCAG	9120 fluorescence intensity (a.u.)
TATAACACCAATGACTCTATCTTCATCCGCATGCGTGCCGCGGAGTCACCTAGTGCAG	9390 fluorescence intensity (a.u.)
CACTTACACTTTCATTTTCGCTTCATGTAAAATAGTCAACCGGAGTCACCTAGTGCAG	8980 fluorescence intensity (a.u.)
CGCCTCCGCCTCCGTCGACTCCGCGCCTCCGCCGCCACCCCGGAGTCACCTAGTGCAG	15100 fluorescence intensity (a.u.)
CCGTTTCGAAATGTTTACACCGTTGACTTTTTAGCACATGCGGAGTCACCTAGTGCAG	30100 fluorescence intensity (a.u.)
AGCAGTTGTATTGTTGTGAAATTTAATTTGCTCTTTGACCCGGAGTCACCTAGTGCAG	8200 fluorescence intensity (a.u.)
CGGCTAAACTCCCACGTGAACCAGACGCTGCACCAAAAACCGGAGTCACCTAGTGCAG	8430 fluorescence intensity (a.u.)
GGGGAGGCGGGGTGGCGGGAGGGAAGGCGGCGGCGGCGCCCGGAGTCACCTAGTGCAG	12700 fluorescence intensity (a.u.)
GTCCGCATCGAGCCGCAGATCTTTCTCACCGCCACCGATGCGGAGTCACCTAGTGCAG	8140 fluorescence intensity (a.u.)
AGAGCTTAATTTGGTATGTGTGTGTATATATATATATATACGGAGTCACCTAGTGCAG	8150 fluorescence intensity (a.u.)
GCCGGCGCCGGTGGCGTGCGGTCGTGGGCGGGAGGTGGTGCGGAGTCACCTAGTGCAG	12300 fluorescence intensity (a.u.)
GAGGAGGGACTCGGGGCGGGAGGAAGACGGCGAGGAGGGGCGGAGTCACCTAGTGCAG	16500 fluorescence intensity (a.u.)

Sequence	binding signal
CCCTGGTGTTTGGATTTGGTTGTTCCTCGCGATTGCATTTCGGAGTCACCTAGTGCAG	15600 fluorescence intensity (a.u.)
TTAACTCGACAGTTTGTGTGTGATTTCAGTACTACCACGACGGAGTCACCTAGTGCAG	10400 fluorescence intensity (a.u.)
AATGATTACAACCTACCTCTTCTCAGCGGGGTGTCCATTACGGAGTCACCTAGTGCAG	8260 fluorescence intensity (a.u.)
TTTCTTTGACTCGGTGACTTTGTGAGAGATGTTTTATGCCCGGAGTCACCTAGTGCAG	9190 fluorescence intensity (a.u.)
GGTTTGGCTTTGCTTCTTCCTCGCGCGGCGCCTCCCATCCCGGAGTCACCTAGTGCAG	9260 fluorescence intensity (a.u.)
TTCTCCACCGCCGCCACCACCACCTCGCCTGGCCGGCCTCCGGAGTCACCTAGTGCAG	18000 fluorescence intensity (a.u.)
TTATATTTTGGGACGGAGTATTACTTTGAATCCCTTTTCCCGGAGTCACCTAGTGCAG	8280 fluorescence intensity (a.u.)
TTAAACTGTATACCGTCGCTCGCGTCGCGCGCCGTTGACGCGGAGTCACCTAGTGCAG	9730 fluorescence intensity (a.u.)
AAATTTTTATATGCTGTGTATTTTCTATTTTTTTTATTTTCGGAGTCACCTAGTGCAG	11100 fluorescence intensity (a.u.)
CGTTTCTTGGCTGGTTTTCTTGGGCGGCGATCGATCGATGCGGAGTCACCTAGTGCAG	8140 fluorescence intensity (a.u.)
GACGGCGCCCTGCGGCTTCGGTTGCGGGGTGGGTGGTGGCCGGAGTCACCTAGTGCAG	10300 fluorescence intensity (a.u.)
ACACTTTGACTCTTTGATTTAGTAAGCTCGAGTTTATTTTCGGAGTCACCTAGTGCAG	9030 fluorescence intensity (a.u.)
AGCCATCTTAAGTTAGGAACAGTTTCTTTTTTTAGAACTACGGAGTCACCTAGTGCAG	8290 fluorescence intensity (a.u.)
TTTTTTGAGCCGTATTTTTGCTCTCTTGTTACGTTTTTTTCGGAGTCACCTAGTGCAG	17100 fluorescence intensity (a.u.)
GGTAGGATTGTACTTTTTTTTTTTTTGGGACGGAGGGGTACGGAGTCACCTAGTGCAG	10100 fluorescence intensity (a.u.)
GATTTTTAGTGAATATAATGAAATTTCATAGGGGAGGGGCCGGAGTCACCTAGTGCAG	8930 fluorescence intensity (a.u.)
ACCATAAAGCCAAGTTTCATCCATAATCCTTATTTTTCATCGGAGTCACCTAGTGCAG	8670 fluorescence intensity (a.u.)
ATCATTCCTAACTGCCTGGTCGTACTTCTCTGTATTTTGTCGGAGTCACCTAGTGCAG	17500 fluorescence intensity (a.u.)
TTCATATTTTCACCGTTTGGGTAGAGTGGTGGTGGGGTGTCGGAGTCACCTAGTGCAG	10400 fluorescence intensity (a.u.)
CGCCGCCTTTGCCACTATCGCTCCCTCCTCCAGCCGGATCCGGAGTCACCTAGTGCAG	10600 fluorescence intensity (a.u.)
CCGCGGCCCAATAGCTCTTAGCCCATTGCCATCCGCCATCCGGAGTCACCTAGTGCAG	9820 fluorescence intensity (a.u.)
